Compounds with a hit are over-represented: about 1.1% of the library has one in this group of screens.
PGK inhibitor: qHTS Assay to Find Inhibitors of Phosphoglycerate Kinase; Phosphoglycerate kinase, glycosomal (Trypanosoma brucei brucei), P07378; AID 602233, 2012; actives 0.043% (n = 380,000); Potency, µM (doses to about 57.5 µM), inactives show at the top dose activity change, negative = inhibition, hits mostly inhibitors; PGK/GAPDH coupled, Kinase-Glo luminescence, 60 min; note: potency is the fitted concentration of half-maximal effect; % is set by controls: 0 for no effect and ±100 for the full control effect; nearly all actives have a fitted effect of over 60% in size
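Recombinant glycosomal PGK reaction used 1,3-bisphosphoglycerate generated in-well by GAPDH (100nM final) in 100mM TEA pH 7.6, 5mM MgCl2, 0.01% Tween-20. After 60 minutes at room temperature, ATP was read by Kinase-Glo Plus luminescence end-point.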
Tb PFK inh: qHTS Assay to Find Inhibitors of T. brucei phosphofructokinase. ATP-dependent 6-phosphofructokinase (Trypanosoma brucei brucei), O15648. T. brucei PFK, ADP-Glo luminescence. Potency, µM (series often up to 57.5 µM), for inactives: top-dose activity, negative = inhibition, most hits filed as inhibitors. actives 0.17% (n = 330,000). AID 485367, 2010;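 note: potency is the fitted concentration of half-maximal effect; 0% = uninhibited 1x PFK enzyme wells and -100% = no-enzyme wells; nearly all actives have a fitted effect of over 60% in size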
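PFK 1.25 nM, F6P 0.5 mM, ATP 0.1 mM, 0.1 M TEA pH 8.0, 5 mM MgCl2, 0.01% Tween20, 0.1% BSA; 45 min RT. ADP-Glo readout. qHTS titration up to 57 uM; curves fitted, compounds curve-classed.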
VDR inh: Inhibitors of the vitamin D receptor (VDR): qHTS; Potency, µM, for the others: max response, negative = inhibition, most hits filed as inhibitors; VDR-SRC2-3 peptide fluorescence polarization, 2 h; actives 0.93% (n = 400,000); Vitamin D3 receptor (Homo sapiens), P11473; note: potency is the fitted concentration of half-maximal effect; % is set by controls: 0 for no effect and ±100 for the full control effect
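Signal is fluorescence polarization, reporting how far test compounds block the interaction of VDR with the SRC2-3 coregulator peptide after a 2 h room-temperature incubation.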
Pin1 inh: qHTS Assay to Find Inhibitors of Pin1; Pin1 FP peptide displacement, HiFluor488, 10 min; actives 0.009% (n = 390,000); Peptidyl-prolyl cis-trans isomerase NIMA-interacting 1 (Homo sapiens), Q13526; AID 504891, 2011; Potency, µM (doses to about 115 µM), for the others: at the highest dose activity, negative = inhibition, usual class: inhibitors; active = well fitted inhibition curve with a large enough effect in the polarisation, with a control signal flat, not every such curve was filed as active; inconclusive = small, poorly fitted or top-dose-only effect, or effect the other way, or a change in a side signal; inactive = no such curve, though single readings can be large or run the other way; the % refers to the polarisation; note: potency is the fitted concentration of half-maximal effect; % is set by controls: 0 for no effect and ±100 for the full control effect
GLS inh: qHTS for Inhibitors of Glutaminase (GLS) | GLS enzymatic activity, qHTS titration | Potency, µM (doses to about 45.5 µM), without a hit: at the highest dose activity change, negative = inhibition, actives largely listed as inhibitors | actives 0.21% (n = 410,000) | AID 624170, 2012; note: potency is the fitted concentration of half-maximal effect; % is set by controls: 0 for no effect and ±100 for the full control effect
Target sequence (O94925 whole entry, looked up): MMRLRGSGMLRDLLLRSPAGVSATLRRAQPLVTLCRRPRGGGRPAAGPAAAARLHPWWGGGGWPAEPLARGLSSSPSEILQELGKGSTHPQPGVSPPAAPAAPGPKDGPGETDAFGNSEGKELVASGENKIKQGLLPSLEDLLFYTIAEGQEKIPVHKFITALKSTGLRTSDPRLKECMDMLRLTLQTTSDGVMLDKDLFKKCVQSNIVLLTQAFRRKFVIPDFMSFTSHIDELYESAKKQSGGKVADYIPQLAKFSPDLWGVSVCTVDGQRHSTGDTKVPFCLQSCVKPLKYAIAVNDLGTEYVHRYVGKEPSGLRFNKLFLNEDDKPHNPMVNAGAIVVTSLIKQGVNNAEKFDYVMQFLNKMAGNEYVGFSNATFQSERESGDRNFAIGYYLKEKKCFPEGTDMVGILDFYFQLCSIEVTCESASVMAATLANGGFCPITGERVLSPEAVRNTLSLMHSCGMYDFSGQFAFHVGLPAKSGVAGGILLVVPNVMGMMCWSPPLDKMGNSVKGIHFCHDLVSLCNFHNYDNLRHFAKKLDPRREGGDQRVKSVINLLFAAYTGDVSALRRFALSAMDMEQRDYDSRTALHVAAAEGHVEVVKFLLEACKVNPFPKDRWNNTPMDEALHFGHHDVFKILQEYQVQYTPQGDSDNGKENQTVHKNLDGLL
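Human kidney-isoform GLS in 45 mM KH2PO4 pH 8.2, 0.02% Tween-20, with compound, started with 1mM L-Glutamine (added stock). Glutamate oxidase/HRP/Amplex red coupled fluorescence read at start and after 30 min at RT.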
VDR inh confirm: qHTS for Inhibitors of the vitamin D receptor (VDR): Hit Validation in Primary Screen; actives 89% (n = 840); VDR-coactivator inhibition assay, qHTS confirmation; Potency, µM, hits mostly inhibitors; AID 602199, 2012; shares compounds with VDR inh; note: potency is the fitted concentration of half-maximal effect
VDR FP fluor: qHTS for Inhibitors of the vitamin D receptor (VDR): Hit Validation using a Fluorescein Assay | Potency, µM (top dose mostly 57.1 µM), for inactives: at the top dose activity change, negative = inhibition, most hits filed as inhibitors | actives 48% (n = 840) | shares compounds with VDR inh | VDR-coactivator binding, fluorescein fluorescence polarization; note: potency is the fitted concentration of half-maximal effect
VDR bla: qHTS for Inhibitors of the vitamin D receptor (VDR): Hit Validation using a Beta-Lactamase Assay. actives 23% (n = 840). AID 602202, 2012. VDR beta-lactamase reporter cells, FRET ratio; cells co-treated with VDR agonist LG190178. shares compounds with VDR inh. Potency, µM (titrated, usually from 46.1 µM), for inactives: at the top dose activity change, negative = inhibition, most hits filed as inhibitors; note: potency is the fitted concentration of half-maximal effect; % is set by controls: 0 for no effect and ±100 for the full control effect
VDR viability: qHTS for Inhibitors of the vitamin D receptor (VDR): Hit Validation using a Cytotoxicity Assay; shares compounds with VDR inh; Potency, µM (titrated, usually from 48.3 µM), without a hit: at the highest dose activity change, negative = cytotoxicity, actives largely listed as cytotoxic; cytotoxicity counter-screen, cell viability, qHTS; actives 18% (n = 840); AID 602204, 2012;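 note: potency is the fitted concentration of half-maximal effect; plate controls were DMSO for no effect and high-concentration cycloheximide for full effect; nearly all actives have a fitted effect of over 75% in size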
GLS confirm: qHTS for Inhibitors of Glutaminase (GLS): Hit Confirmation; 35 tested, under 10 active; shares compounds with GLS inh; Potency, µM (titrated, usually from 46.1 µM), without a hit: top-dose activity change, negative = inhibition, actives largely listed as inhibitors; biochemical glutaminase enzyme inhibition assay; calls by dose curve
HRP GOx counter: qHTS for Inhibitors of Glutaminase (GLS): Hit Confirmation in HRP Counterscreen. shares compounds with GLS inh. HRP/glutamate oxidase coupled Amplex Red fluorescence counterscreen. activity change, negative = inhibition, % at 46.1 µM. 35 tested, under 10 active
HEK293 tox: qHTS for Inhibitors of Glutaminase (GLS): Hit Confirmation using Cytotoxicity. shares compounds with GLS inh. HEK-293 viability, CellTiter-Glo luminescence, 24 h. activity change, negative = cytotoxicity, % at 46.1 µM. 35 tested, under 10 active
* marks the source's active call; other numbers are inactive results; i = inactive; ? = inconclusive; . = not tested or not shown; [ ] = another dose, or the depositor's remark. Unless noted, calls come from the whole dose curve; as a rule, active = well fitted curve in the direction sought with a large enough effect; inconclusive = small, poorly fitted or top-dose-only effect, or another doubt; inactive = no such curve, though single readings can be large; an effect the other way counts as inactive or inconclusive.

SMILES	PGK inhibitor	Tb PFK inh	VDR inh	Pin1 inh	GLS inh	VDR inh confirm	VDR FP fluor	VDR bla	VDR viability	GLS confirm	HRP GOx counter	HEK293 tox
Cc1noc(C)c1-c1cncnc1NC1CC1	.	.	-22%	.	.	.	.	.	.	.	.	.
COc1ccc(OCCNC(=O)c2ccc3nc(C)c(N(C)C(=O)CCc4ccccc4)n3c2)cc1	.	.	.	.	1%	.	.	.	.	.	.	.
COc1ccc(CCNC(=O)CCCCn2c(=O)c3ccccc3n(Cc3cccc(C)c3)c2=O)cc1OC	3%	.	-3%	-2%	1%	.	.	.	.	.	.	.
NS(=O)(=O)c1ccc(CNS(=O)(=O)c2cc(C(=O)O)ccc2Cl)cc1	-9%	-1%	4%	-21%	11µM*	.	.	.	.	5.8µM*	-1	-12
O=C1C(=Cc2ccco2)C(=O)c2ccccc21	-2%	7%	-16%	-5%	13%	.	.	.	.	.	.	.
COc1ccc(OC)c(/C=C/C(=O)c2ccc(Cl)cc2)c1	i	-6%[0.46 µM]	45µM*	?	-13%	18*	22µM*	?	3%	.	.	.
COc1ccc(OC)c(S(=O)(=O)Nc2ccccc2O)c1	-2%	.	13%	2%	10µM*	.	.	.	.	?	?	-2
CCOc1ccc(C(=O)c2cn(CC(=O)Nc3ccc4c(c3)OCCO4)c3ccc(F)cc3c2=O)cc1	5%	.	-7%	-2%	17%	.	.	.	.	.	.	.
C=CCOc1c(Br)cc(/C=C2/C(=O)ON=C2C)cc1OC	-15%	-3%	45µM*	-6%	-11%	9.5*	?	-10%	11%	.	.	.
CC(=O)Nc1ccc(Nc2nc(Nc3ccc(Cl)cc3)nc(N3CCOCC3)n2)cc1	.	.	-4%	14%	.	.	.	.	.	.	.	.
O=C(O)c1cccc(CN2C(=O)S/C(=C/c3cccc([N+](=O)[O-])c3)C2=O)c1	3%	3%	20µM*	-10%	1%	18*	22µM*	-23%	-8%	.	.	.
COc1cccc(CNC(=O)CN2N=C(c3ccc(C)cc3)CCC2=O)c1	-5%	.	2%	-1%	-2%	.	.	.	.	.	.	.
CCSc1ncc(Cl)c(C(=O)N(Cc2ccccc2)Cc2ccco2)n1	.	.	6%	7%	-9%	.	.	.	.	.	.	.
O=[N+]([O-])c1c(Nc2ccccc2O)cc(Cl)c2nonc12	-1%	?	45µM*	?	-2%	4.2*	?	4.6µM*	13µM*	.	.	.
Cc1ccc(C(=O)c2no[n+]([O-])c2C(=O)c2ccc(C)cc2)cc1	-7%	8%	?	.	0%	10*	18µM*	6.5µM*	13µM*	.	.	.
CCN(CC)c1ccc(NC(=O)COc2ccccc2C#N)cc1S(=O)(=O)Nc1ccccc1OC	-5%	-7%	79µM*	6%	?	9.5*	?	0%	17%	-1%	-3	-10
CCOc1ccccc1C1N=C(c2ccc(OC)cc2)CC(c2ccccc2O)N1 (stereo unspecified)	-5%	-5%	?	17%	9%	?	?	?	3%	.	.	.
COC(=O)/C=c1/sc2nc3ccccc3n2c1=O	-3%	-4%	?	-2%	-3%	3.2*	2.8µM*	6%	5%	.	.	.
O=C(CN1CCOCC1)Nc1ccc([N+](=O)[O-])cc1	-2%	-3%	-9%	-1%	1%	.	.	.	.	.	.	.
CCN(CC)c1ccc(N)cc1S(=O)(=O)Nc1ccccc1OC	2%	?	40µM*	5%	7.1µM*	.	.	.	.	-5%	?	3
COc1ccc(S(=O)(=O)Nc2cccc3ccc(O)cc23)cc1	0%	.	5%	-3%	11µM*	.	.	.	.	-3%	?	?
Cc1ccccc1OC(=O)CSc1nnc(-c2ccc3c(c2)OCO3)o1	i	.	18%	-1%	-2%	.	.	.	.	.	.	.
CCc1cc2c(=O)n(Cc3ccco3)c(SCC(=O)NCC3CCCO3)nc2s1 (stereo unspecified)	7%	1%	0%	2%	-4%	.	.	.	.	.	.	.
COc1cc(/C=C2\C(=O)N(c3ccc(S(N)(=O)=O)cc3)N=C2C)ccc1OC(=O)c1ccco1	?	-11%	?	-7%	-13%	10*	3.5µM*	-11%	-18%	.	.	.

Screening data as filed in PubChem.
